NadD block = blocks S. aureus nicotinate mononucleotide adenylyltransferase. 0.78% of 360,000 active. purified NadD enzyme, colorimetric absorbance read-out. inhibition, % at 20 µM; in the data active = inhibition above about 26%
PP1 inh = counter-screen for PP5 inhibitors: inhibitors of human PP1-alpha; P62136; purified PP1alpha, OMFP fluorescence; inhibition, % at 6.7 µM; 0.9% of 320,000 active; AID 2235;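 active = inhibition above the mean inhibition of all tested compounds plus 3 SD, computed separately for each screening campaign, cut at about 15% in these data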
PREPL inh = inhibitors of human prolyl oligopeptidase-like enzyme PREPL. Q4J6C6. recombinant PREPL, fluorescence polarization activity-based probe. inhibition, % at 5.96 µM. 0.68% of 320,000 active; in the data active = inhibition above about 43%;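 also: 0% = enzyme with DMSO and 100% = wells lacking enzyme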
PP5 primary = blocks human protein phosphatase 5 activity; P53041; 0.18% of 320,000 active; inhibition, % at 6.7 µM; purified PP5c, OMFP substrate fluorescence;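 active = inhibition above the campaign's mean inhibition across all tested compounds plus 3 SD, cut at about 9.5% in these data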;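 also: 0% = DMSO only and 100% = 100 µM cantharidin control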
Target sequence (P53041 whole entry, looked up): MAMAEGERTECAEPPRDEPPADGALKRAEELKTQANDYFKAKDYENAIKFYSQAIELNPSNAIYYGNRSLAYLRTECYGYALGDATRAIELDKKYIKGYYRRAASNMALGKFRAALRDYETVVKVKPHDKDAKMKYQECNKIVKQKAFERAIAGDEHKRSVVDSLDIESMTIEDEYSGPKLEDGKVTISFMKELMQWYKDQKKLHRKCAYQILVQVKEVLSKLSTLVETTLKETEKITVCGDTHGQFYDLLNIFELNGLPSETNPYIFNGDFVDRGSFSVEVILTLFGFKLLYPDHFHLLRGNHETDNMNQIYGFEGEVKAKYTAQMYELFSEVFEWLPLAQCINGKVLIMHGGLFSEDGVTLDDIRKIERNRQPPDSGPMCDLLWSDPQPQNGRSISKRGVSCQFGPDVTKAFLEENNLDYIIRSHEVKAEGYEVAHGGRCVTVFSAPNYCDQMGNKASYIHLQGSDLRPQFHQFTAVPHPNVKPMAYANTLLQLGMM
Rpn11 inh = blocks the human proteasome subunit Rpn11 | O00487 | human 26S proteasome, Ub4-pepOG fluorescence polarization; 20S core pre-blocked with epoxomicin | inhibition, % at 20 µM | 0.59% of 360,000 active | AID 588493;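 active = inhibition at 20 µM, scaled to each plate's controls, above about 33%, limit read from the data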
NadD conf = confirmation of Staphylococcus aureus NadD inhibitors | shares compounds with NadD block | purified S. aureus NadD, colorimetric enzyme assay | inhibition, % at 20 µM | 13% of 2,000 active; in the data active = inhibition mostly above about 42%, no sharp cut-off; inactive = mostly below about 42%
An asterisk follows results filed as active; · = not tested or not shown. In the library only some 2.4% were active in any assay of this set; here they are far more common.

SMILES	NadD block	PP1 inh	PREPL inh	PP5 primary	Rpn11 inh	NadD conf
CCOC(=O)C1=C(C)N=c2s/c(=C/c3cccc([N+](=O)[O-])c3O)c(=O)n2C1c1ccc(OC)cc1OC (stereo not drawn)	36*	3	-2	1	14	9
Cc1ccc(F)c(C2C3C=CCC(c4cccc(-c5ccc(N(C)C)cc5)c4)C3C(=O)N2Cc2ccccc2)c1 (stereo not drawn)	43*	2	1	2	3	18
CCOc1ccc(S(=O)(=O)Nc2ccc(C(=O)NCC(C)(C)N3CCOCC3)cc2)cc1	-9	-1	-2	-2	-1	·
NC(=O)[C@H]1CC2(CC(c3cccc(NC(=O)COc4ccc(Cl)cc4)c3)=NO2)CN1C(=O)CC(c1ccccc1)c1ccccc1 (stereo partly drawn)	37*	11	19	6	2	50*
COc1ccc(C(=O)NC(=S)Nc2nc(-c3ccc(OC)c(Br)c3)cs2)cc1Br	33*	2	-1	0	0	0
CC(C)c1ccc(NC(=O)C2Cc3c(-c4ccc(Cl)cc4)ccnc3O2)cc1 (stereo not drawn)	7	·	·	·	4	·
CC(C)(C)c1ccc(-c2n[nH]c(=S)n2Cc2ccccc2)cc1	4	3	9	2	1	·
COc1ccc(N2CCN(S(=O)(=O)CCNC(=O)C3CC3)CC2)cc1	-2	-1	11	1	-1	·
Cc1c(CCOC(=O)C23CC4CC(CC(C4)C2)C3)sc[n+]1Cc1ccccc1	-8	-1	20	2	0	·
O=C(Cn1nc(-c2ccccc2)ccc1=O)Nc1ccc(N2CCN(C(=O)c3cccs3)CC2)cc1	29*	6	36	3	8	6
COc1cccc(-c2nnc(NC(=O)c3ccc4ncsc4c3)o2)c1	31*	14	11	2	-23	8
O=C(Nc1ccc(S(=O)(=O)Nc2ncccn2)cc1)c1nn(Cc2ccccc2)c(=O)c2ccccc12	34*	5	-2	-1	10	35
O=C(Nc1nccs1)c1cccc(N2C(=O)c3cccc4c([N+](=O)[O-])ccc(c34)C2=O)c1	38*	1	-3	-2	-11	10
O=C(COc1cccc(Cl)c1)Nc1nc(-c2ccc(S(=O)(=O)N3CCOCC3)cc2)cs1	32*	·	·	·	12	7
CCc1ccc2[nH]c(=O)c(CN(CCN(C)C)C(=S)NCc3ccco3)cc2c1	37*	-2	-4	0	16	-34
Cc1ccc(Oc2ccc3c(c2)C(=O)N(c2ccc(S(=O)(=O)Nc4nccs4)cc2)C3=O)cc1	44*	15	20	6	11	46
CCN(CC)C(=S)Sc1c(-c2ccccc2)c2cc(Cl)ccc2[nH]c1=O	39*	0	6	3	37	0
Cc1ccc(Cl)cc1N1CCN(C(=O)Cc2csc(Nc3nc(=S)[nH]c4ccccc34)n2)CC1	63*	0	-7	-1	17	6
Cc1cc2nc(-c3ccc(SCC(=O)Nc4ccc(S(=O)(=O)NC5CC5)cc4)nc3)[nH]c2cc1C	40*	10	-25	3	19	44
COc1ccc(Cl)cc1C(=O)NCC(c1ccco1)N(C)C (stereo not drawn)	-2	-2	-4	2	-3	·
CCOc1ccc(NS(=O)(=O)c2ccc(Cl)c(N=Nc3c(O)[nH]c(=S)[nH]c3=O)c2)cc1Br	39*	·	·	·	-21	63*
O=C(O)c1cccc(NC(=S)NC(=O)c2ccc(-c3ccc(Cl)cc3)o2)c1	38*	-1	-11	2	14	20
O=[N+]([O-])c1ccc(-c2nn(-c3ccccc3)cc2/C=N/n2c(-c3cccs3)n[nH]c2=S)cc1	43*	-4	2	-1	-10	3
COc1ccc(C2C=C(C34CC5CC(CC(C5)C3)C4)NC(=S)N2)cc1OC (stereo not drawn)	29*	0	3	0	2	31
COc1ccc(F)cc1C(=O)C1CCCN(Cc2ccc(Sc3nncn3C)o2)C1 (stereo not drawn)	5	-2	1	1	1	·
SMILES	NadD block	PP1 inh	PREPL inh	PP5 primary	Rpn11 inh	NadD conf
O=C(Nc1cccc(S(=O)(=O)NC2=NCCCCC2)c1)c1cc(-c2ccc(Cl)cc2)nc2ccccc12	26*	0	9	3	2	32
CCN(CC)CCCN(Cc1cc2cc3c(cc2[nH]c1=O)OCO3)C(=S)NCCCOC	-2	-1	6	3	2	·
CN1/C(=C\C=N\NC(=O)c2cccnc2)C(C)(C)c2ccccc21	-5	1	-9	1	4	·
Cc1ccc(NCc2nnc(SCC(=O)c3ccccc3)n2Cc2ccco2)c(C)c1	25*	14	3	3	12	57*
CN(CC(=O)Nc1cccc(F)c1)C(=O)CN1C(=O)C2CCCCC2C1=O (stereo not drawn)	0	-5	1	-1	-6	·
CCc1nnc(NS(=O)(=O)c2ccc(N/C=C\C(=O)c3ccc4ccccc4c3)cc2)s1	30*	4	-5	0	16	50*
COc1ccc(NC(=O)C(CCS(C)(=O)=O)NC(C)=O)cc1 (stereo not drawn)	-3	0	0	0	0	·
O=C(CSc1ccc(Br)c2cccc(Cl)c12)Nc1ccc(S(=O)(=O)Nc2nccs2)cc1	71*	9	-21	2	-1	31*
NC(=O)[C@@H]1CC2(CC(c3cccc(NC(=O)CC(c4ccccc4)c4ccccc4)c3)=NO2)CN1C(=O)COc1ccc(Cl)cc1 (stereo partly drawn)	39*	12	2	3	2	27
Nc1nc(-c2ccc3ccccc3c2)c(C2(O)C(=O)Nc3c(Br)cc(F)cc32)s1 (stereo not drawn)	-2	-3	-3	1	7	·
O=C(CN1CCCCC1)Nc1nnc(-c2ccc([N+](=O)[O-])cc2)s1	33*	-3	9	1	8	13
O=[N+]([O-])c1ccc2c(c1)-c1ccccc1C2=NO	-3	·	·	·	2	·
Cc1ccc([N+](=O)[O-])cc1S(=O)(=O)Nc1ccc(-c2ccc(N3CCCC3)nn2)cc1	38*	7	1	2	5	37
O=C(Cc1csc(Nc2nc(=S)[nH]c3ccccc23)n1)N1CCN(c2cccc(Cl)c2)CC1	55*	-3	-15	1	11	8
